A selection: hits, their analogues and other compounds. The true share with any hit is near 3.2%.
Rtt109 HAT inh: inhibitors of Candida albicans Rtt109/Vps75 histone acetyltransferase. Q5AAJ8. 0.16% of 330,000 active. purified Rtt109/Vps75, ThioGlo CoA-SH fluorescence, 4 h. inhibition, % at 34.9 µM;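 active = inhibition of at least 50% in every replicate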
esBAF inh: SWI/SNF esBAF complex inhibition; mouse ES cells, Bmi1-luciferase knock-in reporter, 24 h; 100% = twice the neutral-well signal; reporter increase, % at 12.5 µM; 2% of 350,000 active; AID 602393; in the data active = activation above about 40%;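 also: 0% = median of the plate's neutral control wells and 100% = double that signal; a rise in the Bmi1 reporter signal indicates esBAF inhibition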
CDK5 p35 inh: inhibitors of human CDK5/p35 kinase. Q00535+Q15078. Recombinant CDK5/p35, ADP-Glo luminescence, 60 min. inhibition, % at 10 µM. 0.01% of 330,000 active;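 active = highest replicate inhibition of at least 50% and at least 75% of replicates reaching 50%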;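 also: plate controls were DMSO neutral control for no effect and GW8510 at 10 µM for full effect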
dFosB act-1: enhances mouse delta FosB homodimer DNA binding; P13346; purified delta FosB, TAMRA-CDK5 oligo fluorescence polarization; percent of positive-control signal above neutral wells; activation, % at 25 µM; 0.99% of 340,000 active; AID 493131;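 active = mean activation above about 17%, with every replicate also reaching it, limit read from the data, passing the limit was not always enough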
Target sequence (P13346 whole entry, looked up): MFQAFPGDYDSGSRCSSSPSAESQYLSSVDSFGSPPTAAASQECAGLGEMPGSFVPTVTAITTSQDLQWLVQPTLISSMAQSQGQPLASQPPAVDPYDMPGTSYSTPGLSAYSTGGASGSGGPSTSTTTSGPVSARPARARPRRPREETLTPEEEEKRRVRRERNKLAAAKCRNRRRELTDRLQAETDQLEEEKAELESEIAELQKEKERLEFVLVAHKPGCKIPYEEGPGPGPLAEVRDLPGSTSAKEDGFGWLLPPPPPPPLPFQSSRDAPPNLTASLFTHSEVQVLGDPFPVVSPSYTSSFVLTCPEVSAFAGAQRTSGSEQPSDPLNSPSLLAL
Dyrk1A ADPGlo: inhibitors of rat Dyrk1A kinase; inhibition, % at 12.5 µM; ADP-Glo luminescence, NFATc1 peptide; 0.43% of 310,000 active; AID 504441; in the data active = inhibition above about 50%;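 also: plate controls were vehicle with enzyme for no effect and no enzyme for full effect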
SMARCA2 activ: increases SMARCA2 function in MMTV reporter cells; activation, % at 9.1 µM; 1% of 370,000 active; MG213 cells, MMTV-luciferase reporter, dexamethasone, overnight; AID 652017; in the data active = activation above about 7.8%;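 also: 0% = vehicle wells and 100% = reference activator wells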
dFosB act-2: enhances mouse delta FosB homodimer binding to DNA | activation, % at 24.9 µM | shares compounds with dFosB act-1 | purified delta FosB, TAMRA-CDK5 oligo fluorescence polarization; normalised: neutral wells 0, positive control 100 | 2,400 tested, under 10 active;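 active = highest replicate activation at or above 34% and every replicate reaching that threshold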;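 also: higher polarization means more probe DNA bound by delta FosB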
* marks the source's active call; other numbers are inactive results; ? = inconclusive; . = not tested or not shown.

SMILES	Rtt109 HAT inh	esBAF inh	CDK5 p35 inh	dFosB act-1	Dyrk1A ADPGlo	SMARCA2 activ	dFosB act-2
O=C(N/N=C/c1ccccn1)c1cc(-c2ccc3ccccc3c2)n[nH]1	0	.	0	19*	-3	2	3
C[C@@H]1CN([C@@H](C)CO)C(=O)c2ccccc2-c2ccccc2CO[C@H]1CN(C)S(=O)(=O)c1ccc(C(F)(F)F)cc1	.	0	.	.	.	.	.
CO[C@H]1CN(C)C(=O)c2cc(NC(=O)C3CCC3)ccc2OC[C@H](C)N(C(=O)NC(C)C)C[C@@H]1C	.	4	.	.	.	.	.
Cc1ccc(SCc2c(C(=O)N/N=C/c3ccc4c(c3)OCO4)nnn2-c2nonc2N)cc1	-11	0	0	52*	-7	-2	1
CC(C)NC(=O)N1[C@H](CO)[C@@H]2c3ccccc3N(C(=O)C3CC3)C[C@@H]21	.	-2	.	.	.	.	.
COc1ccc(Cn2c(=N)c(C(=O)NC3CCCCC3)cc3c(=O)n4ccccc4nc32)cc1	5	4	.	34*	.	-1	5
CO[C@H]1CC[C@H]2CCN(C)C(=O)[C@@H](C)N(C)C(=O)c3cccc(C#N)c3OC[C@@H]1O2	.	0	.	.	.	.	.
CC1(C(=O)OCC(=O)NC(=O)NCc2ccccc2)CC1(Cl)Cl (centres undefined)	4	.	-1	-8	37	0	.
COc1ccc(/C=C/C(=O)Oc2ccc(/C=N/NC(=O)c3ccncc3)cc2)cc1	4	-3	-1	22*	1	-3	0
C[C@H](CO)N1C[C@H](C)[C@@H](CN(C)Cc2cccc(C(=O)O)c2)Oc2ncc(C#C[C@@H](C)O)cc2C1=O	.	-6	.	.	.	.	.
Cc1ccc(CNc2ccc3nnc(-c4ccccc4)n3n2)cc1	5	23	-2	23*	1	-2	5
CC1CSc2nc3sc4c(c3c(=O)n21)CCCC4 (centres undefined)	-1	?	1	1	12	3	.
COc1ccc(N(CC(=O)N2CCN(c3ccc(Cl)cc3)CC2)S(=O)(=O)c2c(C)n[nH]c2C)cc1	19	.	1	77*	4	-5	0
CCc1ccc2nc(N(CCCN(C)C)C(=O)c3ccc(S(=O)(=O)N4CCCC4)cc3)sc2c1	39	.	2	7	3	-3	.
C[C@H]1CCCCO[C@H](CN(C)C(=O)NC2CCCCC2)[C@@H](C)CN([C@@H](C)CO)C(=O)c2cc(NS(=O)(=O)c3ccc(Cl)cc3)ccc2O1	.	2	.	.	.	.	.
C[C@H](CO)N1C[C@H](C)[C@@H](CN(C)C)Oc2cc(-c3ccc(F)cc3)ccc2S1(=O)=O	.	-5	.	.	.	.	.
Cc1ccc(Cn2c(CCNc3nc(-c4ccc(C)cc4)cs3)nc3cc(C(=O)NCCCO)ccc32)cc1	1	-1	0	23*	-8	-1	1
CCC1CCc2c(sc(N)c2C(N)=O)C1 (centres undefined)	1	-14	1	-13	4	0	.
O=C(NCC(=O)N1CCN(S(=O)(=O)c2ccccc2)CC1)c1ccc2ccccc2c1	3	5	1	-8	6	-1	.
CN(C)C(=O)[C@H]1[C@H](CO)[C@H]2Cn3c(ccc(C4=CCCCC4)c3=O)[C@H]2N1Cc1ccccn1	.	-1	.	.	.	.	.
CC(C)C[C@H]1CNC(=S)N1CC1CCCN1C[C@H](Cc1ccccc1)N1C[C@H](Cc2ccc(O)cc2)N(CC2CCCCCC2)C1=S (some centres undefined)	3	3	-3	57*	.	-4	7
COc1ccc(CNC(=O)C[C@@H]2C[C@H]3c4cc(NC(=O)CN(C)C)ccc4O[C@H]3[C@H](CO)O2)cc1	.	-2	.	.	.	.	.
Cc1nc(-c2ccc(NC(=O)c3ccc(Br)o3)cc2)cs1	-1	7	2	26*	10	2	0
O=C(Cn1c(=O)oc2cc(S(=O)(=O)N3CCCC3)ccc21)NC1CCCc2ccccc21 (centres undefined)	-6	0	0	26*	16	-2	3
O=S(=O)(NC1CC1)c1ccc(S(=O)(=O)N2CCCC3(CCCCC3)C2)cc1	5	2	-2	16*	-2	3	7
SMILES	Rtt109 HAT inh	esBAF inh	CDK5 p35 inh	dFosB act-1	Dyrk1A ADPGlo	SMARCA2 activ	dFosB act-2
C[C@@H]1CCCCO[C@H](CN(C)C(=O)Cc2ccccc2)[C@H](C)CN([C@H](C)CO)C(=O)c2cc(NC(=O)Nc3ccc(F)cc3)ccc2O1	.	-1	.	.	.	.	.
CN1/C(=C/C(=O)CSc2ccccc2C(=O)O)C(C)(C)c2ccccc21	-2	-15	-1	19*	-8	-7	-1
CC(C)c1ccc(CNc2ccc3c(c2)ncn3C)cc1	2	21	-1	-7	-3	3	.
Nc1nonc1-n1nnc(C(=O)N/N=C/c2ccccc2Cl)c1-c1ccc2c(c1)OCO2	16	0	0	25*	0	-3	0
O=C(Cc1nnc(NC(=O)c2ccccc2)s1)N/N=C/c1ccco1	9	1	.	21*	7	-6	4
Cc1ccc(COc2ccsc2C(=O)NNC(N)=S)cc1	-4	.	-5	28*	2	1	0
COc1ccc(-c2c(C)nc3c(-c4ccccn4)cnn3c2N)cc1	-2	26	0	-9	-2	6	.
COC(=O)COc1ccc(/C=C2\SC(=O)N(CC(=O)Nc3ccccc3F)C2=O)cc1	12	-5	1	33*	-3	-4	-2
Cc1ccccc1CNc1ccc(C(CC(N)=O)NC(=O)c2ccccc2)cc1[N+](=O)[O-] (centres undefined)	3	6	-1	28*	3	-2	-1
CC(C)C[C@@H](CN1CCCC1CN1C(=S)NC[C@@H]1Cc1ccc(O)cc1)N1C[C@H](Cc2ccc(O)cc2)N(CC2CCCCCC2)C1=S (some centres undefined)	-7	9	1	21*	.	3	2
O=C(c1cc2ccccc2oc1=O)N1CCN(c2ccccn2)CC1	3	-1	0	-1	0	0	.
NC(=O)CC(NC(=O)Cc1cccc2ccccc12)c1ccc(NCc2ccccc2)c([N+](=O)[O-])c1 (centres undefined)	1	4	-1	47*	-11	2	2
COc1cccc(-c2ccc3n(c2=O)C[C@@H]2[C@@H](CO)[C@H](C(=O)NCC4CC4)N(C)[C@H]32)c1	.	0	.	.	.	.	.
Nn1c(COc2cccc(Cl)c2)nc2ccccc2c1=O	-6	44*	-2	-6	1	2	.
Cc1nn(C)c(C)c1NC(=O)CSc1nc(-c2ccccc2Cl)nc2c1cnn2-c1ccccc1	-4	-13	0	122*	-7	-1	6
CO[C@H]1CN(C)C(=O)c2cc(NS(=O)(=O)Cc3ccccc3)ccc2OC[C@@H](C)NC[C@H]1C	.	3	.	.	.	.	.
O=C(N/N=C/c1cc([N+](=O)[O-])ccc1Cl)c1ccc2nc[nH]c2c1	-5	0	1	35*	-11	-2	2
CCC(=O)N[C@H]1CC[C@@H](CC(=O)NCC2CCCCC2)O[C@@H]1CO	.	-3	.	.	.	.	.
N#C[C@@H]1[C@H](c2ccc(C#CCC3CCCC3)cc2)[C@@H](CO)N1C(=O)CN1CCOCC1	.	6	.	.	.	.	.
Cc1cnc(C(=O)N2CCN(S(=O)(=O)c3ccc(F)c(F)c3F)CC2)cn1	-8	4	1	19*	.	-2	-2
CCCN1[C@@H]2c3ccc(-c4ccccc4)c(=O)n3C[C@@H]2[C@@H](CO)[C@@H]1C(=O)NCCc1cn(C)cn1	.	3	.	.	.	.	.
